High-throughput results from PubChem BioAssay.
Insulin prom up – insulin promoter activators in MIN6 cells, imaging, high-content screening, mouse beta cells | z-score at 5 µM | hit rate 0.3% among 190,000 | MIN6 insulin promoter-GFP reporter; stronger effect = higher value;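 active = z-score above 3 at 5 µM with at least 500 cells counted in the well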
Lmaj promast – Leishmania major promastigote growth inhibition, primary screen | hit rate 9% among 200,000 | inhibition, % at 10 µM | Leishmania major promastigotes, resazurin fluorescence viability | AID 1063, 2008; in the data active = inhibition above about 50%;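 note: promastigotes grown with compound for 44 hours at 28 °C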
WT yeast gro inh – growth inhibition of WT strain, primary screen, mitochondrial fusion inhibitor project, WT and mutant strains, chemical genetic; hit rate 2.1% among 190,000; inhibition, % at 10 µM; mitochondrial fusion phenotypic screen; AID 1362, 2008; in the data active = inhibition above about 58%; tested in S. cerevisiae
ROMK mod – ROMK potassium channel modulators, primary screen, cell-based, thallium flux, MLSMR library; hit rate 2% among 130,000; B-score at 10 µM; Tet-inducible ROMK, thallium flux fluorescence; actives lie on both sides; ATP-sensitive inward rectifier potassium channel 1 (Homo sapiens), P48048;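 active = signal ratio slope over the read window, or its plate-corrected B-score, at least 3 SD from the plate mean, either direction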;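 note: B-score of the F/F0 ratio slope over 7 to 12 s after thallium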
Cl transport mod – KCC2 cotransporter modulators, thallium flux, primary screen, cell-based, HEK293 KCC2, FluoZin-2 fluorescence, MLSMR | KCC2 cells, thallium flux FluoZin-2 fluorescence | B-score of Tl+ flux slope (higher = more flux/activation; lower = inhibition) at 10 µM | hit rate 2.2% among 190,000 | AID 1456, 2008;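 active = thallium flux slope and its plate-corrected score both differing from the plate sample mean at a set confidence after two filtering rounds, in either direction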;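 note: slope of fluorescence scaled to starting intensity during 10 to 20 s after thallium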
Target sequence (Q9H2X9 whole entry, looked up): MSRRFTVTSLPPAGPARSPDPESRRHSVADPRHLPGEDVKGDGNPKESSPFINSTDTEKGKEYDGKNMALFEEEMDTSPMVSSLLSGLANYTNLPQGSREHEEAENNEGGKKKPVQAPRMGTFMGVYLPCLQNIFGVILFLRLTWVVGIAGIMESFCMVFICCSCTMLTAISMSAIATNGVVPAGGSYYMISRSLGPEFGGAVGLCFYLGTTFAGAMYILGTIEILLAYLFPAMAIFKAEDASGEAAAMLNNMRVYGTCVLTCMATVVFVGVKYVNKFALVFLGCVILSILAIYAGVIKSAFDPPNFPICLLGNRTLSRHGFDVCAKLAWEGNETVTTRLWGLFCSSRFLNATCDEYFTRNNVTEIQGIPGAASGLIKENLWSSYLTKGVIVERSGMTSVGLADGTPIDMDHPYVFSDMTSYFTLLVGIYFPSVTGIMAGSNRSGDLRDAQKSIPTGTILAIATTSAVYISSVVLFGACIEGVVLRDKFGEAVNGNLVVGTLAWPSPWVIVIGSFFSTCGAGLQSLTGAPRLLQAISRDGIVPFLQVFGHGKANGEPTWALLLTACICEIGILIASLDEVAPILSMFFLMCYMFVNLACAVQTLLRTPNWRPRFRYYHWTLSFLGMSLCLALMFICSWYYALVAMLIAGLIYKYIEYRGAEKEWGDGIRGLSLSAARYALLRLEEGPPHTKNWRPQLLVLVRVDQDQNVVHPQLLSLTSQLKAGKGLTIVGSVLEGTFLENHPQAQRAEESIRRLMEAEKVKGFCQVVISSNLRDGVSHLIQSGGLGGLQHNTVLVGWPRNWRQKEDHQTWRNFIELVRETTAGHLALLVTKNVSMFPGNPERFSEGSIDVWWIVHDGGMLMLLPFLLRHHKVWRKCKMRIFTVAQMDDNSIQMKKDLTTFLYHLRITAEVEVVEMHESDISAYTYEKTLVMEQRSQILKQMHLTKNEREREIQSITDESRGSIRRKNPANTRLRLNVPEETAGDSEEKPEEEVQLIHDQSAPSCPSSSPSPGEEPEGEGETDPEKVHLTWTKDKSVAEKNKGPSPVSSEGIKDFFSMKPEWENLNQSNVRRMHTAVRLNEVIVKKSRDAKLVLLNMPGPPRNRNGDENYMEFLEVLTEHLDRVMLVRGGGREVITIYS
Insulin prom inh – inhibitors of insulin promoter-driven GFP, primary screen, imaging, TRM-6 cells (human fetal islet line), eGFP reporter, cell count; inhibition, % at 2 µM; hit rate 0.9% among 130,000; reporter expression induced with tamoxifen; AID 1273, 2008;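 active = inhibition above the mean plus 3 SD, with well images judged a real hit on visual review, cut at about 60% in these data, passing the limit was not always enough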
A number is an active result; . = inactive; / = no result shown. This is a sample that favours compounds with a hit; in the whole collection about 12% have one here.

SMILES	Insulin prom up	Lmaj promast	WT yeast gro inh	ROMK mod	Cl transport mod	Insulin prom inh
Cc1ccc(C2c3c(oc4ccc(Cl)cc4c3=O)C(=O)N2CCCN2CCOCC2)o1 (stereo not given)	.	.	.	/	6.6	/
COc1cc(CNCCN(C)C)c(Br)cc1OCC(=O)NCc1ccccc1	.	99	.	/	.	.
Cc1cccc(N2CCN(Cc3cnc(Cl)s3)CC2C)c1 (stereo not given)	.	78	.	.	.	/
COc1ccc(-c2cc(=Nc3ccc(C(=O)O)cc3)c3cc(C)ccc3o2)cc1	.	.	.	.	.	.
Cc1nc2ccc(NC(=O)c3ccc([N+](=O)[O-])cc3[N+](=O)[O-])cc2s1	.	100	.	.	.	/
COC1CCN(C(=O)c2ccc(OC3CCN(Cc4ccccn4)CC3)cc2)CC1	.	.	.	.	.	/
C=CCOC(=O)C1=C(C)NC(SCC)=C(C#N)C1c1ccc(Cl)cc1 (stereo not given)	.	100	.	/	.	.
Cc1ccc2c(CN3CCN(Cc4ccc5c(c4)OCO5)CC3)cc(=O)oc2c1C	/	73	.	/	/	/
CCCCOc1ccc(NC(=O)C(=O)NCCCn2ccnc2)cc1	.	.	.	.	.	.
Clc1ccc(Oc2nc(Oc3ccc(Cl)cc3)nc(N3CCOCC3)n2)cc1	.	.	.	/	.	.
CS(=O)(=O)N(CC(=O)Nc1ccccc1Sc1ccccc1)c1ccc(F)cc1	.	76	.	/	.	.
O=C(CC(=O)Nc1ccccn1)Nc1ccccn1	/	.	.	.	/	.
CCn1c(=O)c([N+](=O)[O-])c(NCC(O)c2ccccc2)c2ccccc21 (stereo not given)	.	100	.	/	.	.
COc1cc(/C=N/NC(=S)N/N=C/c2cc(OC)c(OC)c(OC)c2)cc(OC)c1OC	.	55.0	.	.	.	.
CN(Cc1ccc(OCC(O)CN2CCCCC2)cc1)Cc1ccnc2ccccc12 (stereo not given)	.	.	.	.	.	/
Cc1nc2ccccc2n1/N=C/c1ccc([N+](=O)[O-])o1	/	100.6	/	/	.	.
O=C(NCCCn1ccnc1)NC(C(F)(F)F)C(F)(F)F	.	.	.	.	.	.
CCN1CCN(C(=O)c2ccccc2N(Cc2ccccc2)S(=O)(=O)c2ccc(C)cc2)CC1	.	98	.	.	.	.
O=C(CCC1CCCCC1)N1CCN(Cc2ccc3c(c2)OCO3)CC1	.	96	.	/	.	.
COc1cc(C(=O)NC2CC(C)(C)NC(C)(C)C2)cc(OC)c1OC	.	.	.	.	.	/
CC(=O)NC(CCS(C)(=O)=O)C(=O)Nc1ccc2c(c1)OCCO2 (stereo not given)	.	.	.	.	.	.
COc1ccc(-c2nn(-c3ccccc3)cc2C(=O)N2CCOCC2)cc1	.	.	.	/	.	/
CCNc1ccc(S(=O)(=O)N(C)C)cc1NCC(=O)Nc1ccccc1F	.	.	.	.	.	.
Cc1cnccc1CN(C)Cc1cn(C)nc1-c1ccc(Oc2ccccc2)cc1	/	89	.	.	.	.
O=C(O)c1cc([N+](=O)[O-])cc2c1nnn2O	.	.	.	.	.	.
SMILES	Insulin prom up	Lmaj promast	WT yeast gro inh	ROMK mod	Cl transport mod	Insulin prom inh
CC(C)(C)C(=O)NC1CCN(S(=O)(=O)c2ccccc2F)CC1	.	.	.	.	/	.
CCN(CC)S(=O)(=O)c1ccc(C)c(NC(=S)N2CCN(Cc3ccc4c(c3)OCO4)CC2)c1	.	96.2	.	.	.	.
CC(C)COc1cccc(C(=O)NC(=S)Nc2cccc(NC(=O)c3ccccc3Cl)c2)c1	.	80	.	.	.	.
CC(C)(C)c1ccc(CNc2ccc([N+](=O)[O-])cn2)cc1	.	.	80	.	.	.
CCn1nc(C(C)C(=O)O)c2ccccc2c1=O (stereo not given)	.	.	.	.	.	.
CCCN1CCC(N2CCCC(C(=O)O)C2)CC1 (stereo not given)	.	.	.	.	.	.
O=C(NCCCN1CCOCC1)c1ccc(CS(=O)(=O)Cc2ccc(Cl)cc2)o1	.	.	.	/	.	.
CC(C(=O)Nc1ccc2c(c1)OCO2)N(c1ccc(Cl)cc1)S(C)(=O)=O (stereo not given)	.	97	.	.	.	.
O=C(c1ccc(Br)cc1)N1CCCC(c2nc(-c3cccs3)no2)C1 (stereo not given)	.	67	.	.	.	/
O=C(N/N=C/c1ccc(Br)s1)c1ccncc1	.	.	.	.	.	.
